Only some compounds are listed: those with a hit (about 19% of all), similar ones and a draw of the others.
KB-V1 MDR tox – qHTS assay for MDR1-selective chemotherapeutics: Primary screen using the drug-selected MDR subline cells KB-V1; KB-V1 MDR cells viability, CellTiter-Glo, 72 h; Potency, µM (titrated, usually from 46.1 µM), usual class: cytotoxic; actives 3.4% (n = 400,000); AID 1347076, 2019; further: nearly all actives have a fitted effect of over 60% in size
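qHTS viability screen in drug-selected KB-V1 MDR cells: 72 h compound treatment at 37 degrees C, ATP luminescence end point.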
HT1080NT lethal – qHTS for induction of synthetic lethality in tumor cells producing 2HG: qHTS for the HT-1080-NT fibrosarcoma cell line. HT-1080-NT fibrosarcoma viability, CellTiter-Glo ATP luminescence, 48 h. Potency, µM (doses to about 46.1 µM), without a hit: at the highest dose activity, negative = less viability, usual class: cytotoxic. actives 1.6% (n = 360,000). AID 686970, 2013;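 further: NT is the 2HG producing partner of a matched IDH1 knockdown line; 0% = DMSO-treated cells and -100% = media-only wells without cells; nearly all actives have a fitted effect of over 55% in size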
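HT-1080-NT; 750 cells/well; 5% FBS RPMI; 48 h compound, 37 degrees C; CellTiter-Glo luminescence; curve fitting and curve-class assignment.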
HT1080 IDH1KD tx – qHTS for induction of synthetic lethality in tumor cells producing 2HG: qHTS for the HT-1080-IDH1KD cell line. HT-1080 IDH1 knockdown viability, ATP luminescence, 48 h. Potency, µM (highest dose often 46.1 µM), for inactives: top-dose activity, negative = toxicity, usual class: cytotoxic. actives 2% (n = 360,000);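 further: 0% = DMSO wells and -100% = cell-free medium wells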
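% activity derives from luminescence (CellTiter-Glo), normalised to DMSO and no-cell wells. HT-1080-IDH1KD cells, 750/well, had 48 h compound exposure at 37 °C.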
DT40 TDP1 no CPT – qHTS for Inhibitors of human tyrosyl-DNA phosphodiesterase 1 (TDP1): qHTS in cells in absence of CPT. Potency, µM (top dose mostly 46.2 µM), without a hit: top-dose activity change, negative = growth inhibition, hits mostly inhibitors. DT40 Tdp1-/- hTDP1 cells, no CPT, ATP luminescence, 48 h. actives 15% (n = 420,000); further: nearly all actives have a fitted effect of over 55% in size
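Chicken DT40 Tdp1-/- cells complemented with human TDP1, screened without camptothecin (DMSO vehicle only), 400 cells/well. Compounds pin-transferred, cells incubated at 37 °C for at least 48 hr. Growth read as ATP-dependent luminescence (CellTiter-Glo, 30 min at RT).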
KB-3-1 cytotox – qHTS assay for MDR1-selective chemotherapeutics: Primary screen using the parental adenocarcinoma cell KB-3-1; actives 1.4% (n = 400,000); AID 1347075, 2019; Potency, µM (top dose mostly 46.1 µM), hits mostly cytotoxic; KB-3-1 viability, CellTiter-Glo ATP luminescence, 72 h; further: nearly all actives have a fitted effect of over 60% in size
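Here the drug-naive KB-3-1 line serves as comparator for MDR sub-line selectivity; cells received compound titrations, 72 h at 37 °C, then CellTiter-Glo readout.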
DT40 TDP1 CPT – qHTS for Inhibitors of human tyrosyl-DNA phosphodiesterase 1 (TDP1): qHTS in cells in presence of CPT | Potency, µM (top dose mostly 46.2 µM), for inactives: at the highest dose activity change, negative = growth inhibition, usual class: inhibitors | AID 686979, 2013 | actives 12% (n = 420,000) | chicken DT40 Tdp1-/-;hTDP1 cells + 20 nM CPT, ATP luminescence, 48 h; further: nearly all actives have a fitted effect of over 55% in size
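Cell growth measured by CellTiter-Glo luminescence after a minimum 48 h, 37 C compound exposure with 20 nM CPT in Tdp1-knockout DT40 cells stably expressing hTDP1, seeded 400/well; qHTS titration format.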
* marks the source's active call; other numbers are inactive results; i = inactive; ? = inconclusive; / = no result shown; [ ] = another dose, or the depositor's remark. The call rests on the fitted dose curve; in most records, active means well fitted curve in the direction sought with a large enough effect; inconclusive means small, poorly fitted or top-dose-only effect, or another doubt; inactive means no such curve, though single readings can be large; an effect the other way counts as inactive or inconclusive. Unless noted, on the % scale 0 is the no-effect control and ±100 the full control effect; potency means the concentration at half of the fitted maximal effect.

SMILES	KB-V1 MDR tox	HT1080NT lethal	HT1080 IDH1KD tx	DT40 TDP1 no CPT	KB-3-1 cytotox	DT40 TDP1 CPT
CCN(CC)Cc1c(O)ccc2c(=O)c(-c3ccccc3)coc12	i	1%	-1%	?	i	9.2µM*
Cc1ccccc1NC(=O)c1cc(N)ccc1N1CCCCC1	15µM*	-6%	-18%	?	i	?
CN(Cc1ccccc1)C(=O)c1cccc(NC(=O)Cc2ccc(NC(=O)C3CCN(C(=O)CCc4ccccc4)CC3)cc2)c1	i	-10%	-20%	16µM*	?	?
COc1ccc(CCNC(=O)c2ccccc2NC(=O)C2=C(C)OCCS2)c(OC)c1	i	0%	-10%	10µM*	i	21µM*
CC1(c2cccc3ccccc23)OC(=O)c2ccccc21 (stereo not drawn)	18µM*	-4%	?	?	?	?
COc1ccc(CN2C(=O)C(CC(=O)NC3CC3)CC(C(=O)N3CCOCC3)=C2C)cc1 (stereo not drawn)	i	16%	19%	?	i	-22%
CC(=O)N1CCC2(CC1)CCN(c1cccc(-c3ccccc3)c1)CC2	/	/	/	21µM*	/	?
CN(C)c1ccc(N=Nc2ccc(/C=C/c3ccnc4ccccc34)cc2)cc1	i	/	/	18µM*	i	?
O=c1cc(-c2ccccc2)n2c(SCc3c(F)cccc3Cl)nnc2[nH]1	/	/	/	-5%	/	2%
Cc1ccc(S(=O)(=O)NC2CC(C)(C)NC(C)(C)C2)cc1	?	8%	10%	-7%	i	7%
Cc1ccc(C(C(=O)NC2CCCCC2)N(Cc2ccco2)C(=O)Cc2c[nH]c3ccccc23)o1 (stereo not drawn)	10µM*	-16%	-19%	?	i	?
O=C(Cn1nnc2ccccc2c1=O)Nc1cccc(S(=O)(=O)N2CCOCC2)c1	i	2%	2%	-4%	i	-21%
Cc1c(C=O)c2cc(OCc3ccccc3)ccc2n1C	?	9%	-19%	-1%	i	9%
C#CCNC(=O)C[C@@H]1C[C@@]2(C(=O)OC)CCCCC=C2N(Cc2ccc3c(c2)OCO3)C1=O	i	1%	-3%	?	i	-2%
CN(C)c1ccc(C(=O)NCc2ccc3c(c2)CCN3C(=O)c2ccccc2)cc1	i	/	/	?	i	16µM*
Cc1cc(C)n(-c2ccc(C(=O)OCC(=O)Nc3ccc(S(N)(=O)=O)cc3)cc2)n1	i	-5%	0%	-12%	i	?
COc1cc(NC(=O)c2ccc([N+](=O)[O-])o2)ccc1NC(=O)c1ccco1	i	10%	19%	0.92µM*	?	0.65µM*
Cc1c(C(=O)N2CCN(S(=O)(=O)c3cccs3)CC2)oc2ccc(F)cc12	i	-8%	10%	16µM*	i	?
COCCCNC(=S)NNC(=O)c1cc(C2CC2)nc2ccccc12	i	4%	11%	0%	i	8%
Cc1ccc(S(=O)(=O)N2C[C@H]3C(=O)C[C@@H](c4ccccc4)N(S(=O)(=O)c4ccc(C)cc4)[C@H]3C[C@H]2c2ccccc2F)cc1	i	23%	0%	-27%	i	-7%
C=CCNC(=S)N/N=C(\C)c1cccc(OC)c1	23µM*	-4%	11%	2.1µM*	i	1.2µM*
CN(C)CCC(Oc1ccccc1OCc1ccccc1)c1ccccc1 (stereo not drawn)	i	?	?	16µM*	i	?
CCc1nc2n[nH]c(N)c2c2c1CCCC2	i	-1%	-3%	-12%	i	-1%
CCN(CC)CCOC(=O)c1ccc(N/C=C(/C#N)c2nc(-c3cccc(OC)c3)cs2)cc1	i	-2%	15%	-25%	i	5%
CCCC[C@@H]1CC2=C(C(=O)OC(C)(C)O2)[C@@H](c2ccc(Cl)cc2)O1	i	13%	10%	?	i	?
SMILES	KB-V1 MDR tox	HT1080NT lethal	HT1080 IDH1KD tx	DT40 TDP1 no CPT	KB-3-1 cytotox	DT40 TDP1 CPT
CCCc1nnc(N2C(=O)c3oc4ccc(F)cc4c(=O)c3C2c2ccc(C(=O)OC)cc2)s1 (stereo not drawn)	?	/	/	-15%	i	-9%
Cc1cc(/C=C2\NC(=S)N(C)C2=O)ccc1N1CCCC1	i	8%	8%	?	i	?
NNC(=O)C1=NOC2COC3(CCN(c4ncccn4)CC3)OCC12 (stereo not drawn)	i	23%	10%	?	i	-14%
CCC(=O)N1N=C(c2ccc(NS(=O)(=O)c3ccc(C)cc3)cc2)CC1c1ccco1 (stereo not drawn)	i	?	?	13µM*	?	?
CCNc1ncc2nc(-c3cccs3)c(=O)n(-c3ccc(OC)cc3)c2n1	/	/	/	?	/	-15%
CCC(C(=O)NC1CCCC1)n1c(-c2ccccn2)nc2ccccc21 (stereo not drawn)	?	19%	10%	8.2µM*	i	7.3µM*
COc1ccc(C)cc1NC(=O)C(Sc1nnc(-c2ccncc2)n1-c1ccc(Cl)cc1)c1ccccc1 (stereo not drawn)	?	3%	?	16µM*	?	?
O=S(=O)(c1ccccc1)N1CCN=C1SCc1cccc(Cl)c1	?	-10%	-17%	21µM*	?	?
CC1(C(=O)NS(=O)(=O)c2ccccc2Cl)CCN1C(=O)Cc1ccc(Cl)cc1Cl (stereo not drawn)	i	-3%	-3%	-2%	i	5%
CCCCNC(=O)CSc1nc2n[nH]c(C)c2c(=N)n1-c1cccc(C)c1	/	/	/	12µM*	/	18µM*
COc1ccc(-c2noc(-c3ccccc3C(=O)Nc3cccnc3)n2)cc1	?	-11%	-9%	?	i	?
COC(=O)C1=C(C(=O)OC)[C@]2([C@H]3CCCCN[C@@H](Cc4ccccc4)C(=O)N3Cc3ccccc3)C=C[C@H]1O2	?	-10%	-20%	6.5µM*	?	5.8µM*
O=c1c2ccccc2oc2nc(-c3ccco3)n(Cc3ccccc3)c(=O)c12	i	5%	-1%	21µM*	i	?
Cc1nnc(SCC(=O)Nc2c(Cl)cccc2Cl)n(N)c1=O	i	2%	10%	-11%	i	?
O=C(c1ccccc1)c1nn(-c2cccc(Cl)c2)ccc1=O	i	4%	-2%	-28%	i	?
COc1ccc(Cl)cc1NC(=O)CC(=O)Nc1cc(Cl)ccc1OC	i	-20%	?	-29%	i	-2%
